Compound activity deposited in PubChem by National Center for Advancing Translational Sciences (NCATS).
The list is not random: actives were taken first. Their share in the collection is about 19%.
TDP1 cell noCPT – qHTS for Inhibitors of human tyrosyl-DNA phosphodiesterase 1 (TDP1): qHTS in cells in absence of CPT. DT40 Tdp1-/- hTDP1 cells, no CPT, ATP luminescence, 48 h. Potency, µM (top dose mostly 46.2 µM), for the others: top-dose activity change, negative = growth inhibition, most hits filed as inhibitors. AID 686978, 2013. actives 15% (n = 420,000); further: nearly all actives have a fitted effect of over 55% in size
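No-CPT arm: Tdp1-/-;hTDP1 DT40 cells (400/well) plus compounds, incubated ≥48 hr at 37 °C. Readout CellTiter-Glo luminescence.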
KB-V1 MDR tox – kills drug-selected multidrug resistant KB-V1 cells | KB-V1 MDR cells viability, CellTiter-Glo, 72 h | Potency, µM (series often up to 46.1 µM), usual class: cytotoxic | actives 3.4% (n = 400,000); further: nearly all actives have a fitted effect of over 60% in size
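Drug-selected KB-V1 cells, grown in DMEM lacking phenol red with 10% FBS, receive compound titrations; after three days at 37 degrees C, surviving cell ATP is quantified by CellTiter-Glo luminescence and responses normalized and curve-fitted.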
HT1080-NT tox – kills 2HG-producing HT-1080-NT fibrosarcoma cells; HT-1080-NT fibrosarcoma viability, CellTiter-Glo ATP luminescence, 48 h; Potency, µM (highest dose often 46.1 µM), without a hit: top-dose activity, negative = less viability, actives largely listed as cytotoxic; actives 1.6% (n = 360,000);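 further: NT is the 2HG producing partner of a matched IDH1 knockdown line; 0% = DMSO-treated cells and -100% = media-only wells without cells; nearly all actives have a fitted effect of over 55% in size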
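Compounds were tested in concentration-response format on HT-1080-NT cells for 48 hours at 37 degrees C. Cell viability came from CellTiter-Glo luminescence; curves were classified by r2, response magnitude and activity.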
KB-3-1 tox – kills parental KB-3-1 adenocarcinoma cells | KB-3-1 viability, CellTiter-Glo ATP luminescence, 72 h | Potency, µM (top dose mostly 46.1 µM), hits mostly cytotoxic | actives 1.4% (n = 400,000); further: nearly all actives have a fitted effect of over 60% in size
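Multi-concentration cytotoxicity screen in KB-3-1 cells grown in DMEM lacking phenol red with 10% FBS. After 72 h at 37 °C with compound, ATP-dependent luminescence was recorded.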
DT40 TDP1 CPT – growth inhibition of DT40 Tdp1-/-;hTDP1 cells with camptothecin (screen for TDP1 inhibitors) | chicken DT40 Tdp1-/-;hTDP1 cells + 20 nM CPT, ATP luminescence, 48 h | Potency, µM (highest dose often 46.2 µM), for the others: at the highest dose activity change, negative = growth inhibition, actives largely listed as inhibitors | actives 12% (n = 420,000) | AID 686979; further: nearly all actives have a fitted effect of over 55% in size
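Chicken DT40 Tdp1-/- cells stably complemented with human TDP1 were seeded at 400 cells/well in medium containing 20 nM camptothecin, exposed to pin-transferred compounds, and grown at 37 °C for at least 48 hr. Viability was read as ATP luminescence.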
HT1080 IDH1KD tx – HT-1080 IDH1 knockdown cell toxicity (counter line). HT-1080 IDH1 knockdown viability, ATP luminescence, 48 h. AID 686971. actives 2% (n = 360,000). Potency, µM (doses to about 46.1 µM), for the others: top-dose activity, negative = toxicity, actives largely listed as cytotoxic;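 further: 0% = DMSO wells and -100% = cell-free medium wells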
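Viability of IDH1-knockdown HT-1080 fibrosarcoma cells was assessed by CellTiter-Glo after 48 h at 37 °C with titrated compound; concentration-effect curves were classified by fit quality and response size.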
* hit, by the source's call; i = inactive; ? = inconclusive; / = no result given. The call rests on the fitted dose curve; in most records, active means well fitted curve in the direction sought with a large enough effect; inconclusive means small, poorly fitted or top-dose-only effect, or another doubt; inactive means no such curve, though single readings can be large; an effect the other way counts as inactive or inconclusive. Unless noted, on the % scale 0 is the no-effect control and ±100 the full control effect; potency means the concentration at half of the fitted maximal effect.

SMILES | TDP1 cell noCPT | KB-V1 MDR tox | HT1080-NT tox | KB-3-1 tox | DT40 TDP1 CPT | HT1080 IDH1KD tx
COc1ccc(NC(=O)c2cccc(S(=O)(=O)N3CCCCC3)c2)c(OC)c1 | -19% | ? | 0% | i | ? | -7%
C[C@H](N)C(=O)N[C@@H](C)P(=O)(O)O | -10% | / | / | / | -2% | /
O=C(NCC1CCCO1)c1ccccc1 (stereo unspecified) | 0% | i | 5% | i | 0% | 5%
CCOC(=O)Cn1c(=O)oc2cc(S(=O)(=O)N3CCN(c4cc(C)ccc4C)CC3)ccc21 | ? | ? | / | i | 18µM* | /
O=C(Cc1c(F)cccc1Cl)Nc1ccccc1N1CCCCC1 | ? | i | -11% | ? | 16µM* | -5%
Cn1ccc2c(OCC(=O)NCc3ccccc3)cccc2c1=O | ? | i | / | i | ? | /
CCN(C(=O)COc1cc(=O)n(CC)c2ccccc12)c1cccc(Cl)c1 | ? | 2.1µM* | -11% | ? | 15µM* | 12%
O=C1CN(C(=O)Cn2ncc(Cl)c(Cl)c2=O)c2ccccc2N1 | 8.2µM* | ? | 4.6µM* | ? | 7.3µM* | 4.1µM*
COc1ccc(-c2csc(NC(=O)c3ccc(S(=O)(=O)N4CCc5ccccc5C4)cc3)n2)cc1 | ? | i | -22% | ? | -13% | ?
CC1=C(c2ccc(Cl)cc2)S(=O)(=O)N=C1N1CCN(c2cccc(C)c2)C(C)C1 (stereo unspecified) | 5.2µM* | / | / | / | 5.2µM* | /
CN(CC(=O)NC1CCCCCC1)S(=O)(=O)c1ccccc1 | -1% | i | 0% | i | -7% | -9%
Cc1ccc(C(=O)N2CCc3cc(CNC(=O)COc4ccccc4)ccc32)cc1 | 12µM* | / | / | / | 13µM* | /
O=C1CCSc2ccc(Cl)cc2N1Cc1cccc(Cl)c1 | 21µM* | i | -17% | i | ? | -15%
O=C(c1ccc(Cl)c(Cl)c1)N1CCC(=O)N(C(COCc2cccc(Cl)c2)Cc2ccccc2)CC1 (stereo unspecified) | ? | i | ? | i | ? | ?
COc1ccc(OC)c(S(=O)(=O)ON2C(=O)c3ccccc3C2=O)c1 | 1.5µM* | i | ? | ? | 2.3µM* | 4.1µM*
CCC(=O)N1CCc2cc(Br)cc(S(=O)(=O)CCC(=O)Nc3ccc(C)c(C)c3)c21 | 1% | / | / | / | 12% | /
C=CCCC(=O)N1CCC(n2nccc2NC(=O)c2ccccc2C)CC1 | -1% | / | -9% | / | -8% | 8%
COc1ccccc1NC(=O)CSc1nnc2c(n1)[nH]c1ccccc12 | ? | 12µM* | / | i | ? | /
CCCCNc1nc2c(-c3cccc(C)c3)nnn2c2ccccc12 | -19% | i | / | i | -20% | /
CCOc1ccc(/C=C2\SC(=S)N(CCCC(=O)NCCCN3CCOCC3)C2=O)cc1 | ? | i | ? | i | 18µM* | 16µM*
COc1ccccc1/C=N/NC(=O)CSc1cc(C)nc2ccccc12 | 8.2µM* | i | ? | ? | 7.3µM* | ?
COc1ccccc1NC(=O)COC(=O)c1c(NC(C)=O)sc(C)c1C | 16µM* | ? | -15% | i | ? | -16%
